Assay results published in PubChem BioAssay (Tox21).
Where “and” joins values, the source holds several entries; their conditions need not be identical. Equal values may be shown once. Results filed as inconclusive are left out. A call without a number means that no potency is given here. Some structures have more than one record in an assay (separate samples or runs), and their calls can disagree. Calls of active or inactive are those of the source. Unless noted, calls follow the shape of the dose curve; as a rule, active = well fitted curve in the direction sought with a large enough effect in the repeat runs; inconclusive = weak or mixed curves; inactive = no such curve, though single readings can be large; an effect the other way counts as inactive or inconclusive.

Tests used:
[1] = Human pregnane X receptor (PXR) small molecule agonists, qHTS cell viability counter screen (AID 1346977); also: nearly all actives have a fitted effect of over 50% in size; also: potency is read from the fitted curve at half-maximal effect
In short: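 Viability counter screen: CellTiter-Fluor signal in PXR-Luc HepG2 cells, 24hr compound exposure, 37C, 5% CO2.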

[2] = Caspase-3/7 induction in HepG2 cells by small molecules, qHTS assay (AID 1346978); also: nearly all actives have a fitted effect of over 15% in size; also: potency is read from the fitted curve at half-maximal effect
In short: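 Wild-type HepG2 cells, 2,000/well, settled 5 hr at 37 C and 5% CO2, then compound-treated for 17 hr; caspase-3/7 activity read by luminescent Caspase-Glo 3/7 after 30 min at room temperature.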

[3] = Caspase-3/7 induction in CHO-K1 cells by small molecules, qHTS assay (AID 1346980); also: nearly all actives have a fitted effect of over 15% in size; also: potency is read from the fitted curve at half-maximal effect
In short: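 Wild-type CHO-K1 cells exposed to compounds for 17hr at 37 C, 5% CO2. Caspase-3/7 activity then measured by Caspase-Glo 3/7 luminescence after 30min at room temperature.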

[4] = Caspase-3/7 induction in HepG2 cells by small molecules, qHTS cell viability counter screen (AID 1346981); also: nearly all actives have a fitted effect of over 30% in size; also: potency is read from the fitted curve at half-maximal effect
In short: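 Viability determined by CellTiter-Fluor fluorescence in HepG2 wells also used for the luminescent Caspase-Glo 3/7 read. Compounds were present for 16 hr at 37 C, 5% CO2 before reagent addition.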

[5] = biological target: Acetylcholinesterase (Homo sapiens) (UniProt P22303); test: Acetylcholinesterase (AChE) small molecule antagonists: colormetric cell-based qHTS assay (AID 1347395; calls by dose curve; also: nearly all actives have a fitted effect of over 30% in size; also: potency is read from the fitted curve at half-maximal effect)
Chain of Acetylcholinesterase (Homo sapiens) (P22303 whole entry, looked up): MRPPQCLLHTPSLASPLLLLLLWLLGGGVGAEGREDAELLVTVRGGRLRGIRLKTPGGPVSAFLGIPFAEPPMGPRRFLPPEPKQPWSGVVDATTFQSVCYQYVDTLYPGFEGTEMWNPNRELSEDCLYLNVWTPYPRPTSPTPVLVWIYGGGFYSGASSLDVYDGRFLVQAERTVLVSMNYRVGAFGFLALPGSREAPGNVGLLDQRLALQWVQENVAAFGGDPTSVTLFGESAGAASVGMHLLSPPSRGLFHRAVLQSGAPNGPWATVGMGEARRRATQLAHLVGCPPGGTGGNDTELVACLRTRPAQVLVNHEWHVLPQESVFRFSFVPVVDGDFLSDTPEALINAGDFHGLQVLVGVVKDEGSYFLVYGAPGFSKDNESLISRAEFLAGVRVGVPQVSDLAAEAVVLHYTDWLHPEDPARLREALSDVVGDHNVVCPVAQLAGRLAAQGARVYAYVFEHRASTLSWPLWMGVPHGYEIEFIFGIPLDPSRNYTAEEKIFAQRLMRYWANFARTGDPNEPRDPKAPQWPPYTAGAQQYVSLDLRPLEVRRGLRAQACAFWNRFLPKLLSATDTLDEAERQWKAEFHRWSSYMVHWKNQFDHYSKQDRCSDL
In short: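 Homogeneous whole-cell format. SH-SY5Y cells seeded overnight, dosed with compound (30 min, 37 C, 5% CO2), then given DTNB/acetylthiocholine cocktail for 90 min at 37 C; colorimetric signal.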

[6] = biological target: Acetylcholinesterase (Homo sapiens) (UniProt P22303); test: Acetylcholinesterase (AChE) small molecule antagonists: enzyme-based qHTS assay (AID 1347397; calls by dose curve; also: nearly all actives have a fitted effect of over 55% in size; also: potency is read from the fitted curve at half-maximal effect); conditions: Potency: AChE enzyme activity inhibition
In short: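 Recombinant human AChE (50 mU/mL) preincubated with compound 30 min at room temperature; acetylthiocholine plus DTNB then added, and thiocholine formation read colorimetrically after 10 min at room temperature. DMSO served as vehicle control.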

[7] = biological target: Acetylcholinesterase (Homo sapiens) (UniProt P22303); test: Acetylcholinesterase (AChE) small molecule antagonists: fluorescence cell-based qHTS assay (AID 1347398; calls by dose curve; also: nearly all actives have a fitted effect of over 50% in size; also: potency is read from the fitted curve at half-maximal effect); conditions: Potency: AChE activity
In short: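 SH-SY5Y cells (2000/well), attached overnight, incubated with compound 30 min at 37 C. Acetylthiocholine plus Thiolite Green then added for 40 min at room temperature. Thiocholine fluorescence (Ex/Em 490/520 nm) reports cellular AChE activity.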

[8] = biological target: Acetylcholinesterase (Homo sapiens) (UniProt P22303); test: Acetylcholinesterase (AChE) small molecule antagonists: enzyme-based qHTS assay with human liver microsomes (AID 1347399; calls by dose curve; also: nearly all actives have a fitted effect of over 60% in size; also: potency is read from the fitted curve at half-maximal effect); conditions: Potency: qHTS inhibition
In short: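 Recombinant human AChE (50 mU/mL in the enzyme mix) and human liver microsomes (0.25 mg/mL final) were preincubated with compound and NADPH (0.25 mg/mL final) for 30 min at 37 C. Acetylthiocholine/DTNB was then added; thiocholine was read colorimetrically after 10 min at room temperature.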

[9] = biological target: Cytochrome P450 2C19 (Homo sapiens) (UniProt P33261); test: Cytochrome P450 Family 2 Subfamily C Member 19 (CYP2C19) small molecule antagonists: luciferase reporter qHTS assay (AID 1671197); also: nearly all actives have a fitted effect of over 65% in size; also: potency is read from the fitted curve at half-maximal effect
Chain of Cytochrome P450 2C19 (Homo sapiens) (P33261 whole entry, looked up): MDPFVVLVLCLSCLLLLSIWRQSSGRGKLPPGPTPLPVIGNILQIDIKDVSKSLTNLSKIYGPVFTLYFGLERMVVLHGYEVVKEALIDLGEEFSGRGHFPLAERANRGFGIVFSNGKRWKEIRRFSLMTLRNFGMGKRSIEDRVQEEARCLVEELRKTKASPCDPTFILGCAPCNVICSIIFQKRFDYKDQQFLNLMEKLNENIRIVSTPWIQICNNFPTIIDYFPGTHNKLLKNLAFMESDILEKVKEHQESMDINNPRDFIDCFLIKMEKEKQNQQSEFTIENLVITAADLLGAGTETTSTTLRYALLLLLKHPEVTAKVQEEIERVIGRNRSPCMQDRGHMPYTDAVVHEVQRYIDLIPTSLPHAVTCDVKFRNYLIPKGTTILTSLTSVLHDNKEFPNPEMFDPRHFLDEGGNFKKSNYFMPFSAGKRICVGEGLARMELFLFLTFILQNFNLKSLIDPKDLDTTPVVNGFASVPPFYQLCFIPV
In short: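 Compounds were tested on CYP2C19 activity via proluciferin conversion to luciferin. The 37C, 1 h reaction followed NADPH addition; detection reagent stopped it.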

[10] = biological target: Cytochrome P450 2C9 (Homo sapiens) (UniProt P11712); test: Cytochrome P450 Family 2 Subfamily C Member 9 (CYP2C9) small molecule antagonists: luciferase reporter qHTS assay (AID 1671198); also: nearly all actives have a fitted effect of over 50% in size; also: potency is read from the fitted curve at half-maximal effect
Chain of Cytochrome P450 2C9 (Homo sapiens) (P11712 whole entry, looked up): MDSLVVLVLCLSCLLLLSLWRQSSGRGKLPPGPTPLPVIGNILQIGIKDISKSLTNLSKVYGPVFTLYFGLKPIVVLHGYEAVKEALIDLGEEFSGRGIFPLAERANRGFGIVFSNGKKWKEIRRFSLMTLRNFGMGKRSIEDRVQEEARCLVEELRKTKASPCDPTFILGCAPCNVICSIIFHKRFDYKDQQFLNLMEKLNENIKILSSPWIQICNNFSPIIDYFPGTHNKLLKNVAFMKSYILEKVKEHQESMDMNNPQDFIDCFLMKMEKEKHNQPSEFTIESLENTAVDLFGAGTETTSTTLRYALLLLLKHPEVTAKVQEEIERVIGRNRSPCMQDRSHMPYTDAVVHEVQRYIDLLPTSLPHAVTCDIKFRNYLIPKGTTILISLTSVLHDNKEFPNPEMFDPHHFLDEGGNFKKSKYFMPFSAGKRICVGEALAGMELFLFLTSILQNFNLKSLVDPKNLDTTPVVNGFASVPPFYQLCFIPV
In short: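 P450-Glo proluciferin substrate with CYP2C9 enzyme; 10 min RT preincubation, then NADPH regeneration 1 h at 37C; luciferin detection reagent 20 min RT, luminescence in relative luminescence units.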

[11] = biological target: Cytochrome P450 1A2 (Homo sapiens) (UniProt P05177); test: Cytochrome P450 Family 1 Subfamily A Member 2 (CYP1A2) small molecule antagonists: luciferase reporter qHTS assay (AID 1671199); also: nearly all actives have a fitted effect of over 50% in size; also: potency is read from the fitted curve at half-maximal effect
Chain of Cytochrome P450 1A2 (Homo sapiens) (P05177 whole entry, looked up): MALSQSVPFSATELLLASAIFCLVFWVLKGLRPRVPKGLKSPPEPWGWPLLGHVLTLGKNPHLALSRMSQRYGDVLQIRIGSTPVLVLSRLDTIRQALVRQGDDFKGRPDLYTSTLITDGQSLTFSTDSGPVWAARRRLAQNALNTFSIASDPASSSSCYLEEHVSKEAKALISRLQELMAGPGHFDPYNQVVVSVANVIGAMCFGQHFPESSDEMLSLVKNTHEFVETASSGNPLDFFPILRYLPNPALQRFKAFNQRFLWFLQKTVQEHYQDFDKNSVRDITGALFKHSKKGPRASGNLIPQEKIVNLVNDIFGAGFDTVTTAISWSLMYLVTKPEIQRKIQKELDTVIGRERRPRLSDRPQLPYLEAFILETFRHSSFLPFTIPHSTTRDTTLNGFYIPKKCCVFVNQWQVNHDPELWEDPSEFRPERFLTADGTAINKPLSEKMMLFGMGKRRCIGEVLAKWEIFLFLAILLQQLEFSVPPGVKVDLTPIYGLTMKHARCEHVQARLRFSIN
In short: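 Enzymatic CYP1A2 assay, human, luminescent: 10 min compound–enzyme–substrate preincubation, 1 h NADPH-dependent turnover, 20 min detection step, room temperature throughout. Reduced light indicates lower CYP1A2 activity.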

[12] = biological target: Voltage-gated inwardly rectifying potassium channel KCNH2 (Homo sapiens) (UniProt Q12809); test: Human Ether-a-go-go-Related Gene (hERG) channel small molecule antagonists: fluorescence cell-based qHTS assay (AID 1671200); also: nearly all actives have a fitted effect of over 50% in size; also: potency is read from the fitted curve at half-maximal effect
Chain of Voltage-gated inwardly rectifying potassium channel KCNH2 (Homo sapiens) (Q12809 whole entry, looked up): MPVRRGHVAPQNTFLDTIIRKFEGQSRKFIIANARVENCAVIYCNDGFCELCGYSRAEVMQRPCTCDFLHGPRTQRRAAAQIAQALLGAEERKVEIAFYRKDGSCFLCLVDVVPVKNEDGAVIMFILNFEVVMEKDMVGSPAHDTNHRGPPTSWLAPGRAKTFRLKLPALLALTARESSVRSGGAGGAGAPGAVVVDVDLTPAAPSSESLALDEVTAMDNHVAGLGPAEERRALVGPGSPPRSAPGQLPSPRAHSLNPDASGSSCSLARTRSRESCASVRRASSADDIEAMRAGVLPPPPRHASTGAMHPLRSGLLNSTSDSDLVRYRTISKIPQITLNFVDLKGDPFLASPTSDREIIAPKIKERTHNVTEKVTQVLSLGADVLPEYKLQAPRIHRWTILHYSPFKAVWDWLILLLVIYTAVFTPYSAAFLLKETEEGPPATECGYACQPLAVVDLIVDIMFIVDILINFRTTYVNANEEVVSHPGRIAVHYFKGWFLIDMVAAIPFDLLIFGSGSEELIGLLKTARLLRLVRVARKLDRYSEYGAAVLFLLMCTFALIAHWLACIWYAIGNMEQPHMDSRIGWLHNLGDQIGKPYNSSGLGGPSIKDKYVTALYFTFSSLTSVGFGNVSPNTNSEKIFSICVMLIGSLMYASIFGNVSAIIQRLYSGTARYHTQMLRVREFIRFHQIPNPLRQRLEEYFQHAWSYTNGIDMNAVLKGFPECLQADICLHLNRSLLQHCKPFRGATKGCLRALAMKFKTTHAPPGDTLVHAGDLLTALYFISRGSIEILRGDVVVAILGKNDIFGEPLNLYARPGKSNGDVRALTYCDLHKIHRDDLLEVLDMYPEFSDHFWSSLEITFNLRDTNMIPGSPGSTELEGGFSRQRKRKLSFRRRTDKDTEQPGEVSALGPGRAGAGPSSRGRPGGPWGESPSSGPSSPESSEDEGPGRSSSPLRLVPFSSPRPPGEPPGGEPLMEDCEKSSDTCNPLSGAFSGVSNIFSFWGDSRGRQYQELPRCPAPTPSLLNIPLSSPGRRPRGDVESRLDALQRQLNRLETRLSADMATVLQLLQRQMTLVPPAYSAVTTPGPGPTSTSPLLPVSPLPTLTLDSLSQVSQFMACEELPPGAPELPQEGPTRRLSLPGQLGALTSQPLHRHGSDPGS
In short: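 Thallium served as the potassium surrogate; its influx into dye-loaded U2OS cells carrying the channel was measured by fluorescence over 2 min.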

[13] = biological target: Cytochrome P450 3A4 (Homo sapiens) (UniProt P08684); test: Cytochrome P450 Family 3 Subfamily A Member 4 (CYP3A4) small molecule antagonists: luciferase reporter qHTS assay (AID 1671201); also: nearly all actives have a fitted effect of over 50% in size; also: potency is read from the fitted curve at half-maximal effect
Chain of Cytochrome P450 3A4 (Homo sapiens) (P08684 whole entry, looked up): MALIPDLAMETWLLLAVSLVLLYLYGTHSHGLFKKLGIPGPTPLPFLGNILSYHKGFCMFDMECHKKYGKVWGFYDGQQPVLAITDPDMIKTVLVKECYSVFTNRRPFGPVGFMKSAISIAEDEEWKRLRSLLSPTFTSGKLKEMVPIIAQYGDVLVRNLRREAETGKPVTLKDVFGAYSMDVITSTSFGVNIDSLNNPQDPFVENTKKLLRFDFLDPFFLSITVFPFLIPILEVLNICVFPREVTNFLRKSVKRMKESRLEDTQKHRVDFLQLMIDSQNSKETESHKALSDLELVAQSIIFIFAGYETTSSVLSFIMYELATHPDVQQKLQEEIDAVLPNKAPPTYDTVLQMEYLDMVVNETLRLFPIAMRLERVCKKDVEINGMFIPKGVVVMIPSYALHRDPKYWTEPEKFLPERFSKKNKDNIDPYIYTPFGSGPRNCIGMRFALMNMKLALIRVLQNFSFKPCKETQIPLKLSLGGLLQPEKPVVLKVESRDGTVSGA
In short: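 Relative luminescence units after 20 min with luciferin detection reagent served as read-out. Beforehand, CYP3A4 turned over a proluciferin substrate for 1 h at room temperature with NADPH regeneration, following 10 min compound preincubation.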

[14] = biological target: Nuclear receptor subfamily 1 group I member 2 (Homo sapiens) (UniProt O75469); test: Human pregnane X receptor (PXR) small molecule agonists, qHTS assay (AID 1346982); also: nearly all actives have a fitted effect of over 35% in size; also: potency is read from the fitted curve at half-maximal effect
Chain of Nuclear receptor subfamily 1 group I member 2 (Homo sapiens) (O75469 whole entry, looked up): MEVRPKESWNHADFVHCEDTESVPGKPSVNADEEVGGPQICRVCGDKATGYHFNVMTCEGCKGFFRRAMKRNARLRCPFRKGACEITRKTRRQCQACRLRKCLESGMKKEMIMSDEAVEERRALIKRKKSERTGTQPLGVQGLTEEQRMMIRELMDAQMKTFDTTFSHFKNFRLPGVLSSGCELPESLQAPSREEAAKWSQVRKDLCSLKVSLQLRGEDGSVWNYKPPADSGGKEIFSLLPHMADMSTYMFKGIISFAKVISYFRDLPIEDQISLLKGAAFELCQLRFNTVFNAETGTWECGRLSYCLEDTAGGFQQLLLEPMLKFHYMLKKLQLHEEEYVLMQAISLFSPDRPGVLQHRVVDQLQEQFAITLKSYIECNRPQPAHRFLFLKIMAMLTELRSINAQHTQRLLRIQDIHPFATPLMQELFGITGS
In short: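 Compound-induced hPXR transactivation of a CYP3A4 luciferase reporter was scored in HepG2 PXR-Luc cells over 24 hr at 37 C, 5% CO2, by luminescence.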

[15] = Caspase-3/7 induction in CHO-K1 cells by small molecules, qHTS cell viability counter screen (AID 1346979); also: nearly all actives have a fitted effect of over 35% in size
In short: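 Viability readout by fluorescence (CellTiter-Fluor) on wild-type CHO-K1 cells exposed for 16hr at 37C and 5% CO2 to compounds delivered in DMSO; reagent incubated 1hr before reading.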

[16] = biological target: Cytochrome P450 2D6 (Homo sapiens) (UniProt P10635); test: Cytochrome P450 Family 2 Subfamily D Member 6 (CYP2D6) small molecule antagonists: luciferase reporter qHTS assay (AID 1671196); also: nearly all actives have a fitted effect of over 50% in size; also: potency is read from the fitted curve at half-maximal effect
Chain of Cytochrome P450 2D6 (Homo sapiens) (P10635 whole entry, looked up): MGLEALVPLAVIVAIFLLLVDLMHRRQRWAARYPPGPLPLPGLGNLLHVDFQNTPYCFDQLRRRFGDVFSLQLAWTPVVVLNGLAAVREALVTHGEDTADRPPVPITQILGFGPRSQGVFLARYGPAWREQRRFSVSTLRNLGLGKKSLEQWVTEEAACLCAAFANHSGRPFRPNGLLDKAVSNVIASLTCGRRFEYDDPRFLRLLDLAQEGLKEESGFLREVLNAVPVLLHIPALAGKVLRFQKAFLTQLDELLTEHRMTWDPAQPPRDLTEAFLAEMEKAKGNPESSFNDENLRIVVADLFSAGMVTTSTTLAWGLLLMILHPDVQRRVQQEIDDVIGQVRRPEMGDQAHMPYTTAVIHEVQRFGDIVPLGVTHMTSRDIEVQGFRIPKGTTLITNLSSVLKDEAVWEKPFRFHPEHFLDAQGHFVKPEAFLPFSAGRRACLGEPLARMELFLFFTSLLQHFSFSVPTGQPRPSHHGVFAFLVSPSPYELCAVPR
In short: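 Each well received CYP2D6 with its proluciferin substrate and chemical, sat 10 min, then got NADPH regeneration solution for 1 h at room temperature. Luminescence in RLU served as the activity measure.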

[17] = biological target: Nuclear receptor subfamily 1 group I member 2 (Rattus norvegicus) (UniProt Q9R1A7); test: Rat pregnane X receptor (rPXR) activation by small molecules, qHTS assay (AID 1346983); conditions: rPXR luciferase reporter cells, One-Glo luminescence, 24 h; max activation: stronger effect = higher value; also: nearly all actives have a fitted effect of over 20% in size
In short: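 Cell-based rPXR activation assay: rPXR cells, 2,000 per well, rested 5hr at 37 C, then exposed to compounds in DMSO for 24 hr at 37 C. Luciferase activity read by One-Glo luminescence after 30 min at room temperature.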

[18] = biological target: Nuclear receptor subfamily 1 group I member 2 (Homo sapiens) (UniProt O75469); test: CYP3A4 induction through human pregnane X receptor (PXR) by small molecules, qHTS assay (AID 1346984); also: nearly all actives have a fitted effect of over 40% in size
In short: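 Readings come from a luciferase reporter: DPX-2 cells, which are HepG2 cotransfected with PXR and a CYP3A4-promoter construct, were exposed to test compounds for 24 h at 37C before One-Glo detection.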

Row | SMILES | Potency [1] | Potency [2] | Potency [3] | Potency [4] | Potency [5] | Potency [6] | Potency [7] | Potency [8] | Potency [9] | Potency [10] | Potency [11] | Potency [12] | Potency [13] | Potency [14] | Potency [15] | Potency [16] | max activation [17] | Potency [18]
1 | CNC(=O)Oc1cc(C)cc(C(C)C)c1 | inactive | inactive | inactive | inactive | 633 nM (active) | 0.399 µM (active) | 0.178 µM (active) | 5.03 µM (active) | 20 µM (active) | inactive | 20 µM (active) | inactive | inactive | – | – | – | – | –
2 | Fc1ccc(C(OCCN2CCN(CCCc3ccccc3)CC2)c2ccc(F)cc2)cc1 | 16.8 µM (active) | – | 23.7 µM (active) | 23.7 µM (active) | inactive | inactive | inactive | inactive | – | – | – | – | inactive | inactive | – | – | – | –
3 | [C-]1=CC=CC1.[Cl][Zr+2][Cl].c1cc[cH-]c1 | inactive | – | inactive | inactive | – | – | – | – | – | – | – | inactive | – | – | – | – | – | –
4 | N#Cc1ccc(N(CC(N)=O)CC(F)(F)F)cc1C(F)(F)F | – | inactive | inactive | inactive | inactive | inactive | inactive | inactive | 79.6 µM (active) | 35.6 µM (active) | – | inactive | – | inactive | inactive | 31.7 µM (active) | – | –
5 | CC(O)C(=O)[O][Hg][c]1ccccc1 (centres undefined) | 1.93 µM (active) | inactive | inactive | 4.86 µM (active) | inactive | inactive | – | inactive | – | 1.78 µM (active) | 17.8 µM (active) | 17.4 µM (active) | 6.33 µM (active) | – | – | 0.448 µM (active) | – | –
6 | CC(C)[C@@H](Nc1ccc(C(F)(F)F)cc1Cl)C(=O)OC(C#N)c1cccc(Oc2ccccc2)c1 (some centres undefined) | – | inactive | inactive | inactive | inactive | inactive | inactive | inactive | 10.8 µM (active) | 6.09 µM (active) | inactive | inactive | – | 7.42 µM (active) | inactive | inactive | – | –
7 | CCC[CH2][Sn]([CH2]CCC)([O]C(C)=O)[O]C(C)=O | 27.6 µM (active) | inactive | inactive | 49 µM (active) | inactive | – | – | inactive | inactive | inactive | – | inactive | inactive | 7.77 µM (active) | – | – | – | –
8 | O.O.O.O=C([O-])[C@H]([O-])[C@@H]([O-])C(=O)[O-].O=C([O-])[C@H]([O-])[C@@H]([O-])C(=O)[O-].[K+].[K+].[Sb+3].[Sb+3] | inactive | inactive | inactive | inactive | inactive | – | – | – | – | – | – | inactive | – | – | – | – | – | –
9 | CCC1COC(Cn2cncn2)(c2ccc(Cl)cc2Cl)O1 (centres undefined) | inactive | inactive | inactive | inactive | inactive | inactive | inactive | inactive | 0.317 µM (active) | 6.33 µM (active) | 28.3 µM (active) | inactive | 0.0894 µM (active) | – | – | – | – | –
10 | CN(C)C(=S)SSC(=S)N(C)C | 447 nM (active) and 486 nM (active) and 422 nM (active) | 851 nM (active) and 864 nM (active) and 668 nM (active) | inactive | 26.9 µM (active) and 19.3 µM (active) and 15 µM (active) | 78.5 µM (active) and inactive | inactive | – | inactive | 7 µM (active) and 6.33 µM (active) and 3.09 µM (active) | 9.89 µM (active) and 6.33 µM (active) and 2.19 µM (active) | 3.94 µM (active) and 4.48 µM (active) and 2.75 µM (active) | 43 µM (active) and 49 µM (active) | 39.4 µM (active) | – | – | 89.4 µM (active) and inactive | -13.9% (inactive) | inactive
11 | CCN1CCC2(CC1)COc1cc3c(cc12)N(C(=O)c1ccc(-c2ccc(-c4nnc(C)o4)cc2C)cc1)CC3 | 15.9 µM (active) | – | – | 50.2 µM (active) | 29300 nM (active) | 32.8 µM (active) | 10.4 µM (active) | inactive | – | – | inactive | inactive | inactive | 3.99 µM (active) | – | 32.8 µM (active) | – | –
12 | CCC(C)c1cccc(C(C)CC)c1O (centres undefined) | inactive | – | inactive | inactive | inactive | inactive | inactive | inactive | inactive | 15.9 µM (active) | – | inactive | 28.3 µM (active) | inactive | – | – | – | –
13 | CNC(=O)CSP(=O)(OC)OC | inactive | inactive | inactive | inactive | – | inactive | inactive | inactive | inactive | inactive | – | inactive | inactive | inactive | – | – | – | –
14 | CC(=O)C(Cl)C(=O)N(C)C (centres undefined) | inactive | inactive | inactive | inactive | inactive | inactive | inactive | inactive | inactive | inactive | inactive | inactive | inactive | – | – | – | – | –
15 | CC(C)=CC1C(C(=O)OC(C#N)c2cccc(Oc3ccccc3)c2)C1(C)C (centres undefined) | inactive | inactive | inactive | inactive | inactive | – | inactive | inactive | 31.7 µM (active) | – | – | inactive | inactive | – | – | – | – | –
16 | Oc1cc(Cl)c(Cl)c(Cl)c1Cl | 29.9 µM (active) | inactive | inactive | – | inactive | inactive | – | inactive | inactive | – | 27.6 µM (active) | inactive | inactive | 33.6 µM (active) | – | – | – | –
17 | CC(C)N(C(=O)SC/C(Cl)=C/Cl)C(C)C | inactive | inactive | inactive | inactive | inactive | inactive | inactive | inactive | 3.19 µM (active) | – | – | – | – | – | – | inactive | – | –
